# From PubChem BioAssay (Tox21)
# Activity calls are given as the source filed them. Where a call stands in place of a potency, no number is given. Calls come from the whole dose curve.
# Biological target: Gonadotropin-releasing hormone receptor (Homo sapiens) (UniProt P30968)
# Experiment: Human gonadotropin-releasing hormone receptor (GnRHR) small molecule agonists, calcium flux assay in GnRHR-HEK293 cells (AID 1920063); note: nearly all actives have a fitted effect of over 35% in size
# Details: calcium flux fluorescence, agonist mode; series mostly up to 57.6 µM
# Description: National Center for Advancing Translational Sciences [NCATS]
# Division of Preclinical Innovation [DPI]
# U.S. Environmental Protection Agency [EPA]
# National Institutes of Environmental Health Sciences [NIEHS]
# National Toxicology Program [NTP]
# U.S. Food and Drug Administration [FDA]
# Gonadotropin-releasing hormone receptor (GnRHR) is a G-protein-coupled receptor (GPCR) and acts (through phospholipase C) to increase intracellular inositol trisphosphate and then release intracellular calcium stores. Cell-based GnRHR-Hek293 calcium influx assay is using HEK293 cells that have been genetically engineered to express the human GnRHR, which activity can be measured by calcium signaling. A compound/drug can activate (agonist) GnRHR that can be monitored by levels of intracellular calcium.
# GnRHR-HEK293 cells developed by Codex Corp contain human GnRHR reporter gene, which was stably integrated into HEK 293 cells. The compound activation can be detected by fluorescence intensity via calcium flux assay. This cell line has been used to screen the Tox21 10K compound library to identify GnRHR agonists.
# GnRHR-Hek293 cells were dispensed at 1500cells/4uL/well in 1536-well black wall/clear bottom plates using a multidrop dispenser. After the assay plates were incubated at a 37 C/5% CO2 incubator for 18 hours, 4 uL of Calcium Dye Solution was added to each well. The plates were incubated at 37 C for 1 hour. For agonist mode, 23 nL of compounds dissolved in DMSO, positive controls or DMSO only was transferred to the assay plate by a pin tool station. The fluorescence intensity in the plates was measured using FDSS 7000EX kinetic plate reader with a filter set of Ex/Em=480/540 for 3 min at 1 sec intervals. Each test compound was measured at 15 concentrations and in triplicates.
# Potency is the fitted concentration of half-maximal effect.
# Gonadotropin-releasing hormone receptor (Homo sapiens), sequence (P30968 whole entry, looked up): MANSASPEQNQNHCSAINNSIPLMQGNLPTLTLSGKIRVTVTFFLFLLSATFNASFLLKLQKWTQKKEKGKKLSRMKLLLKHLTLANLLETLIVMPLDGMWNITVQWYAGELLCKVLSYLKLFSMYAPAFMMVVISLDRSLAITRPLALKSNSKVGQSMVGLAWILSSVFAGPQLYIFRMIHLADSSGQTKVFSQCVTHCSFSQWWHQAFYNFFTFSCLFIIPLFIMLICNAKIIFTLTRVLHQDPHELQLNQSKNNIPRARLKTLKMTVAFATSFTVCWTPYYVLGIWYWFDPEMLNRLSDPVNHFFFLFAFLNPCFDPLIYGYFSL
Structure (SMILES),Potency,activity change
Nc1ccc(Cl)cc1[N+](=O)[O-],inactive,–
Cc1cccc(CN2CCN(C(c3ccccc3)c3ccc(Cl)cc3)CC2)c1 (stereo not given),inactive,–
CC(C)(C)c1n[nH]c(=S)n(N)c1=O,inactive,–
Cc1ccc2c(c1[N+](=O)[O-])C(=O)c1ccccc1C2=O,inactive,–
CCC(C)(CCC(C)C)C(=O)[O][Sn]([CH3])([CH3])[O]C(=O)C(C)(CC)CCC(C)C (stereo not given),inactive,–
C[C@]12CCC(=O)C=C1CC[C@@H]1[C@@H]2[C@@H](O)C[C@@]2(C)[C@H]1CC[C@]2(O)C(=O)COC(=O)CCC(=O)O,inactive,–
COC(=O)C(C)O (stereo not given),inactive,–
CCCC(=O)OCCC(C)C,inactive,–
Cc1nc2n(c(=O)c1CCN1CCC(c3noc4cc(F)ccc34)CC1)CCC[C@H]2O,–,"-1.01% [at 11.8 µM, active compounds read high] (inactive)"
CO/N=C(\C(=O)N[C@@H]1C(=O)N2C(C(=O)O)=C(CSc3nc(=O)c(O)nn3C)CS[C@H]12)c1csc(N)n1,inactive,–
CCCCCOc1ccc(C2SC(=O)NC2=O)cc1OCC (stereo not given),inactive,–
CCCCCCOC(=O)C(C)C,inactive,–
O=c1c(-c2ccccc2)c1-c1ccccc1,inactive,–
C[Si]1(C)O[Si](C)(C)O[Si](C)(C)O1,inactive,–
CCCCCCCCCCCCCCNCCO,inactive,–
CCN(CC)CCOC(=O)C1(c2ccccc2)CCCC1,inactive,–
CC(C)(C)NCC(O)c1cc(O)cc(O)c1 (stereo not given),0.268 µM (active),–
CCCCOCCOC(=O)COc1cc(Cl)c(Cl)cc1Cl,inactive,–
CCCCCCCCCCCCCCCCCCOS(=O)(=O)O,inactive,–
Cc1nc(C)nc(N2C[C@@H](C)N(c3ccnc([C@@H](C)O)n3)[C@@H](C)C2)n1,inactive,–

Structure (SMILES),Potency,activity change
CC[C@@H](N)CO,inactive,–
CN(C)CCC=C1c2ccccc2C=Cc2ccccc21,inactive,–
CCCC(=O)c1cc(O)c(O)cc1O,inactive,–
Cc1nc(C2CCCCC2)c(-c2ccc(S(N)(=O)=O)c(F)c2)o1,inactive,–
CCCC(=O)C(CC)Sc1ccoc1C (stereo not given),inactive,–
NC(=O)C(=O)N/N=C/c1ccc([N+](=O)[O-])o1,inactive,–
OCCN1C[C@H](O)[C@@H](O)[C@H](O)[C@H]1CO,inactive,–
OCC(CBr)(CBr)CBr,inactive,–
O=C(O)Cc1csc(-c2ccc(Cl)cc2)n1,inactive,–
CN(C)CCCOC1(Cc2ccccc2)CCCCCC1,inactive,–
CC(=O)Oc1cc(C(C)C)c(OCCN(C)C)cc1C,inactive,–
CC(=O)O[C@@H]1CC2CCC1(C)C2(C)C (stereo not given in full),inactive,–
CC(=O)OCC[N+](C)(C)C,6.01 µM (active),–
CC(C)(C)c1ccccc1,inactive,–
CC(CC(=O)O)CC(C)(C)C (stereo not given),inactive,–
CN1CCN(C2Cc3ccccc3Sc3ccc(Cl)cc32)CC1 (stereo not given),inactive,–
COc1ccc(OC)c(NC(=O)CC(C)=O)c1,inactive,–
COc1ccc(C(=O)Nc2ccccc2)cc1[N+](=O)[O-],inactive,–
Cc1ccc(NC(N)=O)cc1,inactive,–
[Cl][Pt-2]([Cl])([Cl])[Cl],inactive,–
